# Experimental data as given in PubChem BioAssay (NCATS).
# Where “and” joins values, the source holds several entries; their conditions need not be identical. Identical values can stand only once. Results filed as inconclusive are left out. Where a call stands in place of a potency, no number is given. Calls of active or inactive are those of the source. Unless noted, calls follow the shape of the dose curve; as a rule, active = well fitted curve in the direction sought with a large enough effect; inconclusive = small, poorly fitted or top-dose-only effect, or another doubt; inactive = no such curve, though single readings can be large; an effect the other way counts as inactive or inconclusive.
# Tests used:
# [1] = Cell Viability - BJ (AID 421; calls by dose curve;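 also: potency is read from the fitted curve at half-maximal effect; cells exposed to compound for 40 hours at 37 °C before readout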); settings: BJ fibroblast viability, qHTS
# Method in brief: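 Cytotoxicity in human BJ foreskin fibroblasts is scored as loss of cellular ATP after a 40-hour exposure, measured by luciferase luminescence. Controls are DMSO and 100 uM tamoxifen.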
# [2] = Cell Viability - HepG2 (AID 433; calls by dose curve;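 also: potency is read from the fitted curve at half-maximal effect; cells exposed to compound for 40 hours; potency for ATP loss meaning cytotoxicity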); settings: qHTS
# Method in brief: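 HepG2 hepatocellular carcinoma cells (1500/well) were treated with compounds for 40 h at 37 °C in complete medium; intracellular ATP was read by CellTiter-Glo luminescence. Data were normalized to DMSO and 100 uM tamoxifen, and AC50 came from Hill fits.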
# [3] = Cell Viability - Mesenchymal (AID 546); settings: mesenchymal cells viability, qHTS; activity change, negative = cytotoxicity: at 91.7 µM (top of the series);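 also: cells exposed to compound for 40 hours before reading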
# Method in brief: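 AC50 values reflect the drop in intracellular ATP in a human kidney mesenchymal line derived from normal glomeruli. Treatment lasts 40 hr at 37 °C in complete medium, and the signal comes from CellTiter-Glo luminescence.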
# [4] = Cellular Toxicity (caspase-3) Jurkat (AID 655); settings: Jurkat caspase-3 activation, luminescence; caspase-3 activation: at 92.2 µM (top of the series), DMSO = 0%, tamoxifen = 100%;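 also: cells exposed to compound for 16 h at 37 °C before reading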
# Method in brief: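 Jurkat cells (5000/well) in complete medium were treated with compounds for 16 hr at 37 °C, then Caspase-Glo 3/7 luminescence was read after 20 min at room temperature. Data normalized to DMSO (basal) and 100 uM tamoxifen (100%); AC50 from Hill fit.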
# [5] = Cell Viability - LYMP1-002 - Assay at 16 hr (AID 948); settings: LYMP1-002 lymphoblastoid cell viability; series mostly up to 92.2 µM
# Method in brief: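 Human lymphoblastoid cells (LYMP1-002), 2500/well, were preincubated 5 hr at 37 C, then exposed to compounds for 16 hr at 37 C in complete medium. Cellular ATP was read by CellTiter-Glo luminescence after 30 min at room temperature; AC50 from Hill fits.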
# [6] = MultiTox-Fluor Cytotoxicity Assay - LYMP1-002 - Live Cells (AID 955); settings: LYMP1-002 lymphoblastoid live-cell protease fluorescence viability; series mostly up to 46.1 µM
# Method in brief: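 Cytotoxicity in the human lymphoblastoid line LYMP1-002 is measured as loss of live-cell protease activity after 16 h treatment in complete culture medium. AC50 is derived from Hill-equation fits of qHTS concentration-response data.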
# [7] = Cell Viability - LYMP2-003 (AID 965); settings: LYMP2-003 lymphoblastoid cell viability; series mostly up to 92.2 µM;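 also: cells exposed to compounds for 24 h before reading; nearly all actives have a fitted effect of over 50% in size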; also: potency is read from the fitted curve at half-maximal effect
# Method in brief: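 Human lymphoblastoid cells (2500/well) were pre-incubated 5 hr at 37 C, then exposed to compounds over a concentration range for 24 hr at 37 C. Intracellular ATP was read by CellTiter-Glo luminescence; AC50 came from Hill-equation fits.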
# [8] = Cell Viability - LYMP2-011 (AID 969); settings: LYMP2-011 lymphoblastoid cells viability; series mostly up to 92.2 µM; also: nearly all actives have a fitted effect of over 60% in size
# Method in brief: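 Acute toxicity is scored as a concentration-dependent drop in intracellular ATP of a human lymphoblastoid line after 24 hr treatment. Values are AC50s modeled with the Hill equation.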
# [9] = Cell Viability - LYMP2-013 (AID 970); settings: LYMP2-013 lymphoblastoid cells viability; series mostly up to 92.2 µM; also: nearly all actives have a fitted effect of over 55% in size; also: potency is read from the fitted curve at half-maximal effect
# Method in brief: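 Acute toxicity was measured in human lymphoblastoid cells (2500/well) exposed to compound titrations for 24 hr, with ATP luminescence (CellTiter-Glo) as read-out and AC50 fitted by Hill equation.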
# [10] = Cell Viability - LYMP2-023 (AID 975); settings: LYMP2-023 lymphoblastoid cell viability; series mostly up to 92.2 µM; also: nearly all actives have a fitted effect of over 55% in size; also: potency is read from the fitted curve at half-maximal effect;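 as to activity change, negative = cytotoxicity: cellular ATP measured by luciferase luminescence as viability proxy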
# Method in brief: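 Concentration-dependent drop in intracellular ATP measures acute cytotoxicity in a human lymphoblastoid line treated for 24 hours in complete culture medium. AC50 values are taken from Hill-equation fits of qHTS data.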
# [11] = Cell Viability - LYMP2-002 (AID 977); settings: LYMP2-002 lymphoblastoid cell viability, qHTS; series mostly up to 92.2 µM;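 also: compound exposure lasted 24 h at 37 °C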
# Method in brief: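 Cytotoxicity is scored as concentration-dependent loss of cellular ATP in a human lymphoblastoid line after 24 hr compound treatment at 37 C. AC50 is obtained by modelling concentration-response data with the Hill equation.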
# [12] = Cell Viability - LYMP2-006 (AID 978); settings: LYMP2-006 lymphoblastoid cell viability, qHTS; series mostly up to 92.2 µM; also: nearly all actives have a fitted effect of over 60% in size; also: potency is read from the fitted curve at half-maximal effect
# Method in brief: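 Human lymphoblastoid cells, 2500 per well, were preincubated 5 hr at 37 C, then exposed to compounds for 24 hr at 37 C in complete medium. Viability was read as intracellular ATP by CellTiter-Glo luminescence; AC50 from Hill-equation fits of qHTS concentration-response data.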
# [13] = Cell Viability - LYMP2-008 (AID 980); settings: LYMP2-008 lymphoblastoid cell viability, qHTS; series mostly up to 92.2 µM; also: nearly all actives have a fitted effect of over 60% in size; also: potency is read from the fitted curve at half-maximal effect
# Method in brief: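 Acute cytotoxicity is scored as concentration-dependent loss of cellular ATP in a human lymphoblastoid line after 24 hr treatment at 37 C. ATP is quantified by luciferase luminescence.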
# [14] = Cell Viability - LYMP2-012 (AID 982); settings: LYMP2-012 lymphoblastoid cell viability qHTS; series mostly up to 92.2 µM;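 also: cellular ATP by luciferase luminescence where a drop means cytotoxicity; cells exposed to compound for one day before reading; nearly all actives have a fitted effect of over 55% in size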; also: potency is read from the fitted curve at half-maximal effect
# [15] = Cell Viability - LYMP2-020 (AID 986); settings: series mostly up to 92.2 µM; also: nearly all actives have a fitted effect of over 55% in size; also: potency is read from the fitted curve at half-maximal effect
# Method in brief: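 Acute cytotoxicity in a human lymphoblastoid line is scored as a concentration-dependent fall in cellular ATP after 24 hr at 37 C in complete medium. The positive control is tetraoctylammonium bromide, and potency is given as Hill-fit AC50.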
# [16] = Cell Viability - LYMP2-022 (AID 987); settings: LYMP2-022 lymphoblastoid cell viability; series mostly up to 92.2 µM; also: nearly all actives have a fitted effect of over 55% in size; also: potency is read from the fitted curve at half-maximal effect
# Method in brief: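 Acute toxicity in a human lymphoblastoid line is scored as decreased intracellular ATP after 24 hr compound treatment at 37 C. ATP is measured by CellTiter-Glo luminescence; curves are fitted with the Hill equation to give AC50.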
# [17] = Cell Viability - LYMP2-024 (AID 988); settings: LYMP2-024 lymphoblastoid cell viability; series mostly up to 92.2 µM; also: nearly all actives have a fitted effect of over 60% in size; also: potency is read from the fitted curve at half-maximal effect
# Method in brief: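 Acute toxicity is measured as concentration-dependent loss of intracellular ATP in a human lymphoblastoid line treated 24 hours at 37 C. Luciferase luminescence quantifies ATP; AC50 values come from standard Hill-equation modelling.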
# [18] = Cell Viability - LYMP1-002 - Assay at 40 hr (AID 994); settings: LYMP1-002 lymphoblastoid cell viability; series mostly up to 92.2 µM; also: nearly all actives have a fitted effect of over 60% in size
# Method in brief: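 Viability in the human lymphoblastoid line was measured as intracellular ATP via CellTiter-Glo after 40 hr compound exposure. Tetraoctylammonium bromide served as positive control.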
# [19] = qHTS assay for small molecule antagonists of retinoid X receptor alpha signaling (AID 588546); settings: HEK293T RXRa-UAS-bla, beta-lactamase ratio, antagonist mode; measured here: W530 green channel, cytotoxicity proxy;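 also: cells stimulated with 9-cis-retinoic acid as agonist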
# Method in brief: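 Beta-lactamase reporter inhibition, read as CCF4 fluorescence ratio (ex 405, em 460/530 nm) after 2 h at RT. HEK293T UAS-bla cells, 2500/well, were stimulated with 9-cis-RA at 500 or 100 nM final alongside test compound for 18 h at 37 C.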
# [20] = qHTS assay for environmental chemicals that activate the Aryl hydrocarbon Receptor (AhR) signaling pathway (AID 651777); settings: 1A2-DRE human hepatoma cells, luciferase, 24 h; activation: stronger effect = higher value; also: nearly all actives have a fitted effect of over 15% in size
# Method in brief: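 Human hepatoma 1A2-DRE cells stably carrying a DRE/CYP1A2 promoter–luciferase reporter, 1,200 cells/well, exposed to compound 24 hr at 37 C. Luciferase read by One-Glo luminescence after 30 min at room temperature; increased signal marks AhR activation.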
smiles,measurement,setting,value
Oc1c(Cl)cc(Cl)c(Cl)c1Cl,Potency,[1],> 92 µM (inactive)
same,Potency,[2],> 92 µM (inactive)
same,Potency,[3],inactive
same,caspase-3 activation,[4],91.2% (active)
same,Potency,[5],inactive
same,outcome,[6],inactive
same,Potency,[7],inactive
same,Potency,[8],inactive
same,Potency,[9],inactive
same,Potency,[10],inactive
same,Potency,[11],inactive
same,Potency,[12],inactive
same,Potency,[13],inactive
same,Potency,[14],inactive
same,Potency,[15],inactive
same,Potency,[16],inactive
same,Potency,[17],inactive
same,Potency,[18],inactive
same,max response,[19],-1.63% and -16.2%
same,activation,[20],-0.427% (inactive)
CCCCOC(=O)COc1ccc(Cl)cc1Cl,Potency,[1],> 92 µM (inactive)
same,Potency,[2],> 92 µM (inactive)
same,Potency,[3],inactive
same,Potency,[4],inactive
same,Potency,[5],inactive
same,outcome,[6],inactive
same,Potency,[7],inactive
same,Potency,[8],inactive
same,Potency,[9],inactive
same,Potency,[10],inactive
same,Potency,[11],inactive
same,Potency,[12],inactive
same,Potency,[13],inactive
same,Potency,[14],inactive
same,Potency,[15],inactive
same,Potency,[16],inactive
same,Potency,[17],inactive
same,Potency,[18],inactive
same,max response,[19],-10.2% and -6.39%
CC/C=C/C/C=C/C/C=C/CCCCCCCC(=O)OCC,Potency,[1],> 92 µM (inactive)
same,Potency,[2],> 92 µM (inactive)
same,Potency,[3],inactive
same,Potency,[4],inactive
same,Potency,[7],31.6 µM (active)
same,Potency,[9],50.1 µM (active)
same,Potency,[10],39.8 µM (active)
same,Potency,[12],50.1 µM (active)
same,Potency,[13],50.1 µM (active)
same,Potency,[14],39.8 µM (active)
same,Potency,[15],39.8 µM (active)
same,Potency,[16],25.1 µM (active)
same,Potency,[17],25.1 µM (active)
same,activation,[20],0.56% (inactive)
CC(=O)CC(=O)Nc1ccccc1,Potency,[1],> 92 µM (inactive)
same,Potency,[2],> 92 µM (inactive)
same,Potency,[3],inactive
same,Potency,[4],inactive
same,Potency,[5],inactive
same,outcome,[6],inactive
same,Potency,[7],inactive
same,Potency,[8],inactive
same,Potency,[9],inactive
same,Potency,[10],inactive
same,Potency,[11],inactive
same,Potency,[12],inactive
same,Potency,[13],inactive
same,Potency,[14],inactive
same,Potency,[15],inactive
same,Potency,[16],inactive
same,Potency,[18],inactive
same,max response,[19],10.1% and 20.6%
same,activation,[20],1.24% (inactive) and 1.64% (inactive)
Cc1cc(=O)oc2cc(O)cc(O)c12,Potency,[1],> 92 µM (inactive)
same,Potency,[2],> 92 µM (inactive)
same,Potency,[3],inactive
same,Potency,[4],inactive
same,Potency,[5],inactive
same,outcome,[6],inactive
same,Potency,[7],inactive
same,Potency,[8],inactive
same,Potency,[9],inactive
same,Potency,[10],inactive
same,Potency,[11],inactive
same,Potency,[12],inactive
same,Potency,[13],inactive
same,Potency,[14],inactive
same,Potency,[15],inactive
same,Potency,[16],inactive
same,Potency,[17],inactive
same,Potency,[18],inactive
same,activation,[20],8.78% (inactive)
OCC(CO)(CBr)CBr,Potency,[1],> 92 µM (inactive)
same,Potency,[2],> 92 µM (inactive)
same,Potency,[3],inactive
same,Potency,[4],inactive
same,Potency,[5],inactive
same,outcome,[6],inactive
same,Potency,[7],inactive
same,Potency,[8],inactive
same,Potency,[9],inactive
same,Potency,[10],inactive
same,Potency,[11],inactive
same,Potency,[12],inactive
same,Potency,[13],inactive
same,Potency,[14],inactive
same,Potency,[15],inactive
same,Potency,[16],inactive
same,Potency,[17],inactive
same,Potency,[18],inactive
same,max response,[19],6.52% and -5.45%
same,activation,[20],0.992% (inactive) and 2.31% (inactive)
C=CC(C)(O)CCCC(C)CCCC(C)CCCC(C)C (stereo not given),Potency,[1],> 92 µM (inactive)
same,Potency,[2],> 92 µM (inactive)
same,Potency,[3],inactive
same,Potency,[4],inactive
same,Potency,[5],inactive
same,outcome,[6],inactive
same,Potency,[7],inactive
same,Potency,[8],inactive
same,Potency,[9],inactive
same,Potency,[10],inactive
same,Potency,[12],inactive
same,Potency,[13],inactive
same,Potency,[14],inactive
same,Potency,[15],inactive
same,Potency,[16],inactive
same,Potency,[17],inactive
same,Potency,[18],inactive
same,max response,[19],-10.2%
same,activation,[20],-0.417% (inactive)
